Results reported in PubChem BioAssay (Tox21).
Inconclusive results are not listed. The source made the active and inactive calls. Unless noted, calls follow the shape of the dose curve; as a rule, active = well fitted curve in the direction sought with a large enough effect in the repeat runs; inconclusive = weak or mixed curves; inactive = no such curve, though single readings can be large; an effect the other way counts as inactive or inconclusive. Positions of bridges follow the written chain, without caps; N, C: chain ends. Non-standard residues stand in square brackets, D forms with d. Residues, ends and D or L forms follow the SMILES beside them. hArg = N=C(N)NCCCC[C@H](N)C(=O)O; Mpa = O=C(O)CCS

Columns and labels:
[1] = qHTS assay for small molecule agonists of the p53 signaling pathway (AID 651631; calls by dose curve; also: nearly all actives have a fitted effect of over 15% in size)
In short: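 HCT-116 p53RE-bla reporter line, 16 h compound treatment at 37 °C, then fluorescence after 2 h with B/G FRET substrate.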

[2] = qHTS assay for small molecules that induce genotoxicity in human embryonic kidney cells expressing luciferase-tagged ATAD5 (AID 651632); also: nearly all actives have a fitted effect of over 15% in size
In short: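 Concentration-response screen for ATAD5 upregulation in HEK293T luciferase reporter cells; 16 hr treatment at 37C, then luminescence after 30 min with Amplite at room temperature.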

[3] = qHTS assay for small molecules that induce genotoxicity in human embryonic kidney cells expressing luciferase-tagged ATAD5 - cell viability (AID 651634; calls by dose curve; also: nearly all actives have a fitted effect of over 25% in size)
In short: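 15.5 hr compound or vehicle exposure of HEK293T cells expressing luciferase-tagged ATAD5 at 37C; live-cell protease activity is read by fluorescence after 30 min of CellTiter-Fluor.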

[4] = qHTS assay for small molecule disruptors of the mitochondrial membrane potential (AID 720635)
In short: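 HepG2 cells exposed to compound 1 hr at 37C, then Mito-MPS dye 30 min. Ratio read of aggregate (540/590 nm) versus monomer (490/535 nm) fluorescence.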

[5] = qHTS assay to test for compound auto fluorescence at 590 nm (red) in HepG2 cells (AID 720674)
In short: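 Seeding: 2,000 HepG2 cells/well, MEM/10% FBS, overnight 37 C. Dosing: compound vs DMSO. Incubation: 1 hr, 37 C, 5% CO2. Read: fluorescence 540 ex/590 em, Rose Bengal sodium as red reference.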

[6] = qHTS assay to test for compound auto fluorescence at 535 nm (green) in HepG2 cells (AID 720675)
[7] = qHTS assay to test for compound auto fluorescence at 460 nm (blue) in HEK293 cells (AID 720678)
In short: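 Intrinsic compound fluorescence is recorded in live HEK293 cultures after overnight incubation at 37C, 5% CO2, using excitation 405 nm and emission 460 nm. Values are referenced to triamterene.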

[8] = qHTS assay to test for compound auto fluorescence at 590 nm (red) in HEK293 cells (AID 720679)
In short: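 Red autofluorescence, HEK293 cells: 2,000 cells/well; attach 4-5 hr 37C; add 23 nL cpd or DMSO; incubate o/n 37C 5% CO2; read Ex540/Em590; Rose Bengal sodium reference.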

[9] = qHTS assay to test for compound auto fluorescence at 535 nm (green) in HEK293 cells (AID 720680)
[10] = qHTS assay to test for compound auto fluorescence at 460 nm (blue) in HEK293 cell free culture (AID 720681)
In short: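 Compounds were added to cell-free DMEM with 10% FBS and fluorescence read directly. The blue channel used 405 nm excitation and 460 nm emission, with triamterene as the reference fluorophore.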

[11] = qHTS assay to test for compound auto fluorescence at 590 nm (red) in HEK293 cell free culture (AID 720683)
In short: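 Cell-free wells of DMEM with 10% FBS received compound, and intrinsic fluorescence was read at excitation/emission 540/590 nm. Values expressed as equivalence to Rose Bengal sodium.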

[12] = qHTS assay to test for compound auto fluorescence at 590 nm (red) in HepG2 cell free culture (AID 720684)
In short: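 Auto fluorescence equivalency versus Rose Bengal sodium, red channel Ex/Em 540/590 nm; compounds in cell-free MEM/10% FBS; DMSO vehicle control.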

[13] = qHTS assay to test for compound auto fluorescence at 460 nm (blue) in HepG2 cell free culture (AID 720685)
In short: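 Cell-free plates of MEM plus 10% FBS received 23 nL compound or DMSO vehicle; blue-channel (405/460 nm) intensity scored against triamterene as reference fluorophore.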

[14] = qHTS assay to test for compound auto fluorescence at 535 nm (green) in HepG2 cell free culture (AID 720686)
[15] = qHTS assay to test for compound auto fluorescence at 460 nm (blue) in HepG2 cells (AID 720687)
In short: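 HepG2 cells in MEM with 10% FBS, attached overnight at 37 C, were exposed to compound or DMSO for 1 hr at 37 C, 5% CO2. Blue fluorescence was read at 405/460 nm, with triamterene as reference fluorophore.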

[16] = biological target: Glucocorticoid receptor (Homo sapiens) (UniProt P04150); assay: qHTS assay to identify small molecule agonists of the glucocorticoid receptor (GR) signaling pathway (AID 720691; active = well fitted activation curve with a large enough effect in the signal ratio in the repeat runs, not every such curve was filed as active; the % refers to the signal ratio)
In short: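 Measures GR pathway activation through a GRE-beta-lactamase reporter stably integrated in HeLa cells, with 18 h compound treatment at 37 C and fluorescence detection using a FRET substrate.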

[17] = biological target: Glucocorticoid receptor (Homo sapiens) (UniProt P04150); assay: qHTS assay to identify small molecule antagonists of the glucocorticoid receptor (GR) signaling pathway (AID 720692; active = well fitted inhibition curve with a large enough effect in the signal ratio in the repeat runs, not every such curve was filed as active; the % refers to the signal ratio)
In short: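 Tox21 10K library screened in concentration-response for blockade of dexamethasone (5 nM final)-induced GRE-bla reporter activity in HeLa cells; 18 h treatment, fluorescence read.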

[18] = qHTS assay for small molecule agonists of the p53 signaling pathway - cell viability (AID 651633; calls by dose curve;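 also: p53RE-bla HCT reporter cells with a stable beta-lactamase p53 reporter; series mostly up to about 83 µM; nearly all actives have a fitted effect of over 30% in size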)
In short: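 p53RE-bla cells were treated with compound for 16 hours at 37 C. Cytotoxicity was then measured as CellTiter-Glo luminescence after 30 min at room temperature.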

[19] = qHTS assay for small molecule disruptors of the mitochondrial membrane potential - cell viability (AID 720634; calls by dose curve;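 also: human HepG2 liver cancer cells; series mostly up to about 83 µM; nearly all actives have a fitted effect of over 20% in size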)
In short: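 In this qHTS format, HepG2 cells plated overnight were pinned with compound, incubated 1 hr, and assayed for ATP luminescence with CellTiter-Glo after m-MPI dye addition.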

[20] = qHTS assay to test for compound auto fluorescence at 535 nm (green) in HEK293 cell free culture (AID 720682)
In short: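 Steps: dispense DMEM/10% FBS into empty wells; pin in compound or DMSO; measure fluorescence at 485/535 nm. Values are fluorescein equivalents.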

Measured: Potency

Sequence of Glucocorticoid receptor (Homo sapiens) (P04150 whole entry, looked up): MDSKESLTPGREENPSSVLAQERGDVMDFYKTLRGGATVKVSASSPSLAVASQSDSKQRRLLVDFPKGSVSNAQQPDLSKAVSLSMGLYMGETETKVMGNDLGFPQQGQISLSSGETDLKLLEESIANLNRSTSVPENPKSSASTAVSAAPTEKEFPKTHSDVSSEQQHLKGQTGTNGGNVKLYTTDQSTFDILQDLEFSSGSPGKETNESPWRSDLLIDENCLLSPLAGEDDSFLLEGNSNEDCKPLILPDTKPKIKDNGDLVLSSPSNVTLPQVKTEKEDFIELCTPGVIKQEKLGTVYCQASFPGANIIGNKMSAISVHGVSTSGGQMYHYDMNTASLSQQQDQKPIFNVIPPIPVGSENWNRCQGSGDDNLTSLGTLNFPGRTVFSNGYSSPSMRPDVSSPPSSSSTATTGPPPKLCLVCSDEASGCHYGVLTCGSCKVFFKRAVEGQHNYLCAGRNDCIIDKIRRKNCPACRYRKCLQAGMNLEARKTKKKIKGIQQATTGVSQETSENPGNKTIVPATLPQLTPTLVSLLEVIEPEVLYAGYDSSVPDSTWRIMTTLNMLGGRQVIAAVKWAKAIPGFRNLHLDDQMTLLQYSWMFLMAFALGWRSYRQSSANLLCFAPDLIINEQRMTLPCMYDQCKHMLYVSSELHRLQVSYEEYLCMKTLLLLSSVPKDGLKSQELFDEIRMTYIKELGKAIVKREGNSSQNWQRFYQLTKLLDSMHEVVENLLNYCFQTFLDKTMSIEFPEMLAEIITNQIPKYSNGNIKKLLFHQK

CC(C)COC(=O)c1ccccc1
not listed: [18] | [19] | [20]
inactive: all other assays above

O=C(CCCCC(=O)Nc1c(I)cc(I)c(C(=O)O)c1I)Nc1c(I)cc(I)c(C(=O)O)c1I
not listed: [1]
inactive: all other assays above

NC(=O)[C@@H]1CSSCCC(=O)N[C@@H](CCCCN=C(N)N)C(=O)NCC(=O)N[C@@H](CC(=O)O)C(=O)N[C@@H](Cc2c[nH]c3ccccc23)C(=O)N2CCC[C@H]2C(=O)N1 ([Mpa][hArg]GDWPC-NH2; disulfide 1-7)
not listed: [3] | [5] | [11] | [17] | [19]
inactive: all other assays above

CC(=O)O[C@H]1C[C@@H]2CC[C@@]1(C)C2(C)C
not listed: [3] | [13] | [18]
inactive: all other assays above

CN(C)C(C)(C)CO
not listed: [1]
inactive: all other assays above

C=CCCCC
not listed: [3] | [4] | [5] | [11] | [16] | [19]
inactive: all other assays above

CC(O)COC(C)(C)C (configuration not stated)
not listed: [2] | [4] | [6] | [17]
inactive: all other assays above
